Some test systems named below: DU-145 prostate; K-562 leukemia; MALME-3M melanoma; MDA-MB-231 breast; RXF 393 renal; SF-268 CNS; SF-295 CNS; SF-539 CNS; UACC-257 melanoma; M14 melanoma; HCT-15 colon; HT29 colon; SNB-75 CNS; SNB-19 CNS; U251 CNS; PC-3 prostate; SK-MEL-5 melanoma; UACC-62 melanoma; LOX IMVI melanoma; SK-MEL-28 melanoma.
Holding throughout (assay): NCI-60 one-dose screen, 48 h (100 = growth as untreated, 0 = no growth, -100 = all killed)
Holding throughout (conditions): 10 µM unless noted

The panel holds about 83,000 compounds, 20% with a hit somewhere; the sample as a whole holds those more often.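 A percent growth of 40 corresponds to 60% growth inhibition; 0 means no net growth; -100 means all cells died. Active threshold: below 10.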 Unmarked numbers belong to inactive results. Calls of active or inactive are those of the source.

Regarding `COc1cc2c(c(OC)c1OC)C(=O)CC(c1cccc(NC(=O)c3ccc(Br)cc3)c1)O2` (stereo not given), the growth was 58.7% with DU-145 prostate; 5.9% (active) with K-562 leukemia; 46.6% with MALME-3M melanoma; 37.3% with MDA-MB-231 breast; 66.3% in the experiment with RXF 393 renal; 57.6% with SF-268 CNS. Further, the growth in the experiment with SF-295 CNS is 41.8%; in the experiment on SF-539 CNS, 79.1%; in the experiment with UACC-257 melanoma, 53.1%; in the experiment on M14 melanoma, 20%; in the experiment with HCT-15 colon, 29.8%; with HT29 colon it was 46%. In addition, the growth with SNB-75 CNS was 47.7%; in the experiment with SNB-19 CNS it was 64.6%; with U251 CNS, 42.2%; with PC-3 prostate it was 20.9%; with SK-MEL-5 melanoma, 4.06% (active); in the experiment on UACC-62 melanoma it was 18.8%. The growth in the experiment on LOX IMVI melanoma was 43.3%; in the experiment with SK-MEL-28 melanoma, 57%.

For `C[C@]12C=CC(=O)C=C1CCC1C2[C@@H](O)C[C@@]2(C)C1CC[C@]2(O)C(=O)COC(=O)CCC(=O)O` (stereo not given in full), the growth with DU-145 prostate was 107%; with K-562 leukemia it was 104%; with MALME-3M melanoma, 94.8%; with MDA-MB-231 breast it was 94.7%; with RXF 393 renal it was 126%; in the experiment on SF-268 CNS it was 105%. Besides, the growth was 116% in the experiment on SF-295 CNS; 96.8% with SF-539 CNS; 99.3% in the experiment with UACC-257 melanoma; 106% with M14 melanoma; 105% in the experiment on HCT-15 colon; 105% in the experiment with HT29 colon. In addition, the growth in the experiment on SNB-75 CNS is 120%; in the experiment with SNB-19 CNS, 104%; in the experiment on U251 CNS it was 103%; in the experiment on PC-3 prostate, 93.4%; with SK-MEL-5 melanoma, 113%; with UACC-62 melanoma it was 104%. The results for the growth in the experiment on LOX IMVI melanoma and with SK-MEL-28 melanoma were 102% and 107%, respectively.

Take `C=C(C)[C@@H]1CC[C@]2(C(=O)OC)CC[C@]3(C)[C@H](CC[C@@H]4[C@@]5(C)C/C(=C/NC(N)=S)C(=O)C(C)(C)[C@@H]5CC[C@]43C)[C@@H]12`: the growth is 86.3% in the experiment with DU-145 prostate; 73.6% with K-562 leukemia; 119% with MALME-3M melanoma; 98.5% with MDA-MB-231 breast; 99.8% with RXF 393 renal; 95.8% in the experiment on SF-268 CNS. Besides, the growth in the experiment with SF-295 CNS is 99.4%; in the experiment on SF-539 CNS, 85.6%; with UACC-257 melanoma, 100%; in the experiment with M14 melanoma it was 87.9%; in the experiment on HCT-15 colon it was 92.8%; in the experiment on HT29 colon it was 71%. In addition, the growth in the experiment with SNB-75 CNS is 118%; with SNB-19 CNS it was 97.1%; in the experiment with U251 CNS it was 90.7%; with PC-3 prostate, 67.6%; with SK-MEL-5 melanoma it was 87.1%; in the experiment on UACC-62 melanoma, 87.4%. The results for the growth in the experiment on LOX IMVI melanoma and in the experiment with SK-MEL-28 melanoma were 90.2% and 98.9%, respectively.

For the compound `Brc1c2c(c(Br)c3ccccc13)CCCC2`, the growth in the experiment with DU-145 prostate is 110%; with K-562 leukemia, 94.7%; in the experiment with MALME-3M melanoma, 108%; with MDA-MB-231 breast, 91%; in the experiment with RXF 393 renal, 101%; in the experiment with SF-268 CNS it was 104%. The growth with SF-295 CNS was 101%; in the experiment with SF-539 CNS, 102%; in the experiment on UACC-257 melanoma it was 89.8%; with M14 melanoma it was 99.1%; in the experiment on HCT-15 colon, 112%; with HT29 colon it was 85.2%. Moreover, the growth in the experiment on SNB-75 CNS is 97.8%; with SNB-19 CNS it was 96.4%; in the experiment with U251 CNS, 91.2%; with PC-3 prostate, 93.6%; in the experiment on SK-MEL-5 melanoma, 98.3%; in the experiment on UACC-62 melanoma, 84.9%. The growth was 100% in the experiment on LOX IMVI melanoma and 101% in the experiment with SK-MEL-28 melanoma.

Turning to `COC(=O)/C=C1/SC(=Nc2ccc(C)cc2)N(CCc2c[nH]c3ccc(O)cc23)C1=O`, the growth in the experiment with DU-145 prostate was 26.9%; in the experiment on K-562 leukemia, 11.8%; in the experiment on MALME-3M melanoma, 77.4%; in the experiment on MDA-MB-231 breast it was 59.3%; in the experiment on RXF 393 renal, 47.7%; in the experiment with SF-268 CNS it was 56.3%. Also, the growth was 76.8% in the experiment on SF-295 CNS; 42.9% in the experiment on SF-539 CNS; 50.2% in the experiment with UACC-257 melanoma; 34.1% in the experiment on M14 melanoma; 14.7% with HCT-15 colon; 90.9% in the experiment on HT29 colon. The growth in the experiment on SNB-75 CNS was 52%; with SNB-19 CNS, 51.8%; in the experiment with U251 CNS, 34.7%; with PC-3 prostate it was 39%; in the experiment on SK-MEL-5 melanoma, 50.5%; in the experiment on UACC-62 melanoma it was 42.2%. The growth in the experiment on LOX IMVI melanoma was -17.8% (active); with SK-MEL-28 melanoma, 48.4%.

With `COc1ccc(C(=S)N2CCN(c3ccccc3Cl)CC2)cc1OC`, the growth with DU-145 prostate is 111%; in the experiment on K-562 leukemia, 106%; in the experiment on MALME-3M melanoma it was 90.8%; in the experiment on MDA-MB-231 breast it was 102%; in the experiment with RXF 393 renal it was 111%; in the experiment with SF-268 CNS, 99.4%. The growth is 91.7% in the experiment with SF-295 CNS; 99.4% in the experiment with SF-539 CNS; 104% in the experiment on UACC-257 melanoma; 92.8% in the experiment on M14 melanoma; 95.2% with HCT-15 colon; 102% in the experiment with HT29 colon. For the same compound, the growth is 85.6% with SNB-75 CNS; 85.3% in the experiment with SNB-19 CNS; 102% in the experiment with U251 CNS; 90.3% with PC-3 prostate; 96.4% in the experiment with SK-MEL-5 melanoma; 89.2% in the experiment on UACC-62 melanoma. For the same compound, the figures for the growth in the experiment with LOX IMVI melanoma and in the experiment with SK-MEL-28 melanoma were 92.7% and 103%, respectively.

Consider `O=S(=O)(NCCNc1cc(-c2c(-c3cccc(O)c3)nc3sccn23)ccn1)c1ccc(C(F)(F)F)cc1`, for which the growth in the experiment with DU-145 prostate was 43.1%; in the experiment on K-562 leukemia it was 22.8%; in the experiment with MALME-3M melanoma, 57.8%; in the experiment with MDA-MB-231 breast, 53.2%; with RXF 393 renal, 42.1%; with SF-268 CNS it was 34.9%. Moreover, the growth was 31.2% in the experiment with SF-295 CNS; 62.3% in the experiment with SF-539 CNS; 51.8% in the experiment on UACC-257 melanoma; 36.9% in the experiment with M14 melanoma; 25.2% with HCT-15 colon; 32.6% in the experiment with HT29 colon. Besides, the growth was 38.3% with SNB-75 CNS; 54.8% in the experiment on SNB-19 CNS; 34.8% in the experiment on U251 CNS; 31.4% in the experiment with PC-3 prostate; -2.62% (active) in the experiment with SK-MEL-5 melanoma; 40.1% with UACC-62 melanoma. Moreover, the growth was 37.8% in the experiment on LOX IMVI melanoma and 55.7% with SK-MEL-28 melanoma.

For the compound `COc1ccc(NC(=O)c2sc3nc(C)c(C(=O)/C=C/c4cccc(OC)c4)cc3c2N)cc1`, the growth was 21.9% in the experiment with DU-145 prostate; 12.7% in the experiment with K-562 leukemia; 94.1% with MALME-3M melanoma; 53.2% with MDA-MB-231 breast; -11.4% (active) with RXF 393 renal; 34.4% with SF-268 CNS. For the same compound, the growth in the experiment on SF-295 CNS was 26.9%; in the experiment on SF-539 CNS it was 71.2%; in the experiment on UACC-257 melanoma it was 87.9%; in the experiment on M14 melanoma, 70.3%; with HCT-15 colon, -12.8% (active); with HT29 colon it was 1.21% (active). The growth is 11.2% with SNB-75 CNS; 8.88% (active) in the experiment on SNB-19 CNS; 1.61% (active) in the experiment on U251 CNS; 55.2% with PC-3 prostate; 71.3% with SK-MEL-5 melanoma; 56.6% in the experiment with UACC-62 melanoma. Besides, the growth was -73.1% (active) in the experiment with LOX IMVI melanoma and 80.7% in the experiment with SK-MEL-28 melanoma.
